A number with no mark means an inactive call. Inconclusive results are not listed. Where a call stands in place of a potency, no number is given. Active and inactive are the calls of the source. Unless noted, the call rests on the fitted dose curve; in most records, active means well fitted curve in the direction sought with a large enough effect in the repeat runs; inconclusive means weak or mixed curves; inactive means no such curve, though single readings can be large; an effect the other way counts as inactive or inconclusive.
Columns and labels:
[1] = qHTS assay to identify small molecule HDAC inhibitors (AID 1259364); details: HCT-116 HDAC-Glo I/II luminescence, 2 h; series mostly up to 92.4 µM; further: nearly all actives have a fitted effect of over 45% in size; further: potency means the concentration at half of the fitted maximal effect; on activity change, negative = inhibition: top concentration of the series differs between compounds
Method in brief: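 Luminescence read after 30 min room-temperature HDAC-Glo incubation measures cellular class I/II HDAC activity. Compounds were applied for 2 hr at 37 C to HCT-116 wild-type cells seeded the day before.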

[2] = qHTS assay to identify small molecule antagonists of the sonic hedgehog signaling (Shh) pathway - cell viability counter screen (AID 1259367); details: NIH/3T3 Gli1-Luc viability, CellTiter-Fluor, 24 h; series mostly up to 92.4 µM; further: nearly all actives have a fitted effect of over 55% in size; further: potency means the concentration at half of the fitted maximal effect
Method in brief: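 CellTiter-Fluor signal in conditioned medium-stimulated 3T3 Gli1-Luc cells, 23 hr compound exposure, 37C.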

[3] = qHTS assay to identify small molecule agonists of the sonic hedgehog signaling (Shh) pathway (AID 1259368; calls by dose curve; further: nearly all actives have a fitted effect of over 15% in size; further: potency means the concentration at half of the fitted maximal effect;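 on activity change: NIH/3T3-derived 3T3Gli1-Luc cells carrying a stable Gli1-driven firefly luciferase reporter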); details: NIH/3T3 Gli1-Luc reporter, luciferase, 24 h; series mostly up to 92.4 µM
Method in brief: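 Luminescence was read after 30 min at room temperature with luciferase reagent. Before that, 3T3Gli1-Luc cells (NIH/3T3 clone, stable Gli1-Luc reporter; 2,000/well) were exposed to compounds for 24 hr at 37C, 5% CO2, compounds being added 4 hr post-plating.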

[4] = qHTS assay to identify small molecule antagonists of the sonic hedgehog signaling (Shh) pathway (AID 1259369; calls by dose curve; further: nearly all actives have a fitted effect of over 45% in size; further: potency means the concentration at half of the fitted maximal effect); details: NIH/3T3 Gli1-Luc reporter, Shh antagonist, luminescence 24 h; series mostly up to 92.4 µM
Method in brief: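 Antagonist mode: compound added to 3T3 Gli1-Luc cells followed by conditioned-medium stimulation, 24 h at 37 C, 5% CO2. Inhibition taken as loss of Gli1-driven luciferase luminescence.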

[5] = qHTS assay to identify small molecule phospholipidosis (PLD) inducers (AID 1259344; active means well fitted curve in the direction sought with a large enough effect; an effect the other way counts as inactive or inconclusive); details: HepG2 phospholipidosis, LipidTOX Red imaging, 24 h; series mostly up to 38.3 µM
Method in brief: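 Accumulated phospholipid, stained red by LipidTOX during 24 h compound treatment of HepG2 cells at 37 C, is quantified from images as pit number and intensity, normalised per cell using Hoechst-stained nuclei.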

[6] = qHTS assay to identify small molecule HDAC inhibitors - cell viability counter screen (AID 1259365); details: HCT-116 viability, CellTiter-Glo ATP luminescence, 2 h; series mostly up to 92.4 µM; further: nearly all actives have a fitted effect of over 50% in size; further: potency means the concentration at half of the fitted maximal effect
Method in brief: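 Counter screen in wild-type HCT-116 cells: compounds dissolved in DMSO are pin-transferred onto overnight-plated cells and left 2hr at 37C. ATP-based CellTiter-Glo luminescence then measures viable cells.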

[7] = qHTS assay to identify small molecule agonists of the sonic hedgehog signaling (Shh) pathway - cell viability counter screen (AID 1259366); details: NIH/3T3 Gli1-Luc viability, CellTiter-Fluor, 24 h; series mostly up to 92.4 µM; further: potency means the concentration at half of the fitted maximal effect; nearly all actives have a fitted effect of over 50% in size
Method in brief: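 Cells are plated at 2,000 per well and left 4hr at 37C, 5% CO2 before compound addition. After 23hr of treatment, CellTiter-Fluor reagent is added for 1hr at 37C and fluorescence is measured.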

[8] = target: Estrogen receptor (Homo sapiens) (UniProt P03372); assay: qHTS assay to identify small molecule antagonists of the estrogen receptor alpha (ER-alpha) signaling pathway using the BG1 cell line in the presence of 0.1 nM 17-beta-estradiol (AID 1259244); details: VM7Luc4E2 (BG1) ERE-luciferase, antagonist mode, 0.1 nM E2, 22 h; series mostly up to 92.4 µM; further: nearly all actives have a fitted effect of over 50% in size; further: potency means the concentration at half of the fitted maximal effect
Estrogen receptor (Homo sapiens), sequence (P03372 whole entry, looked up): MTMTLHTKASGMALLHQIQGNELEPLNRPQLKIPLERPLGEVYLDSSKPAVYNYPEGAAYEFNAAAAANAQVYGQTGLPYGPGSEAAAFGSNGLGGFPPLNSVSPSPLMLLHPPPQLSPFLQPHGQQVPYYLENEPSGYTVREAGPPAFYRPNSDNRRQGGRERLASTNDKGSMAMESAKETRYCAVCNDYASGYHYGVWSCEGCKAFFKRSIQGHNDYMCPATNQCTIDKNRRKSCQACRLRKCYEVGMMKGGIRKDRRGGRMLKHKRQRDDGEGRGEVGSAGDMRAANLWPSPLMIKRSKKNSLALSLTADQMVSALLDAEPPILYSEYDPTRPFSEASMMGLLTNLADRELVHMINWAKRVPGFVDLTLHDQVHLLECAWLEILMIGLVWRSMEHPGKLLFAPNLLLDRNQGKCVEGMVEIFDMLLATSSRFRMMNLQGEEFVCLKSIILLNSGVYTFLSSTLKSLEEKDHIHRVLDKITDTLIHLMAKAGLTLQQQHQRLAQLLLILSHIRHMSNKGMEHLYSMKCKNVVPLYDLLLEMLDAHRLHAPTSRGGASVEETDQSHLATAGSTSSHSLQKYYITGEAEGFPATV
Method in brief: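 Luciferase luminescence (ONE-Glo, 30 min at room temperature) was read after 22 hr at 37C exposure to compounds plus 17beta-estradiol at 0.1 nM final. Cells were VM7Luc4E2 with endogenous ER-alpha and an ERE-driven luciferase, pre-cultured 5 days in hormone-depleted medium.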

CCCOCC(=Nc1ccc(Cl)cc1C(F)(F)F)n1ccnc1
Potency [1]: inactive
Potency [2]: 54.4 µM (active)
Potency [3]: inactive
Potency [4]: 9.68 µM (active)

Clc1ccc(CO/N=C(\Cn2ccnc2)c2ccc(Cl)cc2Cl)c(Cl)c1
Potency [5]: inactive
Potency [1]: inactive
Potency [6]: inactive
Potency [3]: inactive
Potency [4]: 4.73 µM (active)

CC(=O)[O-].CC(=O)[O-].[Hg+2]
Potency [1]: 19.3 µM (active)
Potency [6]: 61.1 µM (active)
Potency [7]: 2.17 µM (active)
Potency [2]: 4.33 µM (active)
Potency [3]: inactive
Potency [4]: 0.686 µM (active)

C[C@]12CC[C@H]3[C@@H](CCC4=CC(=O)CC[C@@]43C)[C@@H]1CC[C@@H]2O
Potency [8]: inactive
Potency [1]: inactive
Potency [6]: inactive
Potency [2]: inactive
Potency [3]: inactive

CN(C)C(=S)[S-].CN(C)C(=S)[S-].[Cu+2]
activity change, negative = inhibition [1]: -15% [at 19 µM]
Potency [2]: 3.33 µM (active)
activity change [3]: -10.5% [at 18.9 µM, hits give high values]
Potency [4]: 1.49 µM (active)

CN(C)c1ccc(N=Nc2ccccc2)cc1
Potency [1]: 4.33 µM (active)
Potency [6]: inactive
Potency [7]: 27.3 µM (active)
Potency [3]: 1.72 µM (active)
Potency [4]: inactive

COc1ccc(OC)c(C=O)c1
Potency [8]: inactive
Potency [1]: inactive
Potency [6]: inactive
Potency [2]: inactive
Potency [3]: inactive
Potency [4]: inactive

NNC(=O)c1ccccc1
Potency [8]: inactive
Potency [6]: inactive
Potency [3]: inactive
Potency [4]: 31.5 µM (active)

CCCCN(CCCC)C(=S)[S-].CCCCN(CCCC)C(=S)[S-].[Zn+2]
Potency [8]: 13.7 µM (active)
Potency [1]: inactive
Potency [6]: inactive
Potency [7]: 5.44 µM (active)
Potency [2]: 6.85 µM (active)
Potency [3]: inactive
Potency [4]: 4.85 µM (active)
